The text below walks through data of PubChem BioAssay (NCATS).

Structures are written as SMILES. Inconclusive results are not listed. The source made the active and inactive calls. Unless noted, the call rests on the fitted dose curve; in most records, active means well fitted curve in either direction with a large enough effect (not every such curve was filed as active); inconclusive means small, poorly fitted or top-dose-only effect, or another doubt; inactive means flat fitted curve, though single readings scatter. Where only a bound is given, the exact number is not on record here.

Assay [1] in a line: AP1 Signaling Pathway (AID 357).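 Further: ME-180 reporter cells stimulated with EGF at its EC50 level; on the % scale 0 is the no-effect control and ±100 the full control effect.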 In outline: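 Modulation of EGF-driven AP-1 transcription was assessed with a beta-lactamase reporter in ME-180 cells. Compound and EC50 EGF were co-incubated 5 hours at 37 °C before 2.5-hour CCF4 loading at room temperature and dual-emission reading.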
In assay [2] the target is Cytochrome P450 1A2 (Homo sapiens) (UniProt P05177). Briefly: p450-cyp1a2 (AID 410; calls by dose curve; further: potency means the concentration at half of the fitted maximal effect;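 on activity change, negative = inhibition: -100% = full effect of reference inhibitor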). In outline:
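20nM CYP1A2, 100uM Luciferin-ME (=Km), 100mM KPO4; cpd 10 min RT; +NADPH regen, 60 min RT; stop/detect 20 min; luminescence. Normalized to furafylline 57 uM = full inhibition.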

Assay [3] in a line: Stat Signaling Pathway (AID 446).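 Further: ME-180 cervical cancer cells given 40 pM IL-6 alongside compound; SIE-controlled beta-lactamase reporter measured as 460/530 nm FRET emission ratio; on the % scale 0 is the no-effect control and ±100 the full control effect.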 A digest of the protocol: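 Compound effects on IL-6-induced STAT reporter activity were measured in ME-180 cells. After overnight culture, cells were co-treated with 40 pM IL-6 for 5 hrs before beta-lactamase substrate loading at room temperature.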
In assay [4] the target is Mitogen-activated protein kinase 10 (Mus musculus) (UniProt Q61831). Briefly: JNK3 AlphaScreen Assay (AID 530).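 Further: kinase came from lysate of stimulated human HepG2 cells; signal reports phosphorylation of biotinylated GST-cJun 1-79 at Ser73 with 10 µM ATP; on the % scale 0 is the no-effect control and ±100 the full control effect.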 In outline:
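Biotinylated GST-cJun(1-79) served as substrate for JNK3 in HepG2 lysates stimulated with IL-1beta and TNF-alpha. ATP was 10 uM final, pH 7.6. Ser73 phosphorylation was quantified by AlphaScreen (680 nm excitation).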
On the technique in general: In Alpha technology, singlet oxygen from a donor bead excites a nearby acceptor bead.

In assay [5] the target is 3',5'-cyclic-AMP phosphodiesterase 4B (Homo sapiens) (UniProt Q07343). Put plainly: qHTS Assay for Inhibitors of PDE-IV (AID 607; active means well fitted activation curve with a large enough effect in the main read-out, with a control signal flat, not every such curve was filed as active; further: % of control where 0% means no effect). In outline: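 ACTOne HEK293 cells carry a modified cAMP-gated CNG channel and express endogenous PDE4; plated 1000 cells/well, compounds up to 22.9 uM final. Membrane-potential dye fluorescence (ex 535/em 590) was read; parental cells received 10 uM forskolin + 100 uM RO 20-1724.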
A general note: In qHTS, concentration-response curves come from the screen itself.

A short description of assay [6]: qHTS Assay for Lipid Storage Modulators (AID 1519; calls by dose curve). To be noted: Drosophila S3 cells, BODIPY lipid droplet/cell ratio, laser cytometry, cells loaded with oleic acid. In outline: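 Cells seeded at 5,000 per well were treated with compounds over a concentration series and loaded with oleic acid (400 uM, as added). Lipid droplet fluorescence (488 nm excitation, 500-530 nm channel) was read by laser-scanning cytometry and normalized to 20 uM Triacsin C.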

Assay [7] deals with Ubiquitin carboxyl-terminal hydrolase 1 (Homo sapiens) (UniProt O94782). Briefly: Inhibitors of USP1/UAF1: Pilot qHTS (AID 504865; active means well fitted inhibition curve with a large enough effect; further: nearly all actives have a fitted effect of over 35% in size; further: potency means the concentration at half of the fitted maximal effect). In outline:
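USP1/UAF1 complex (1nM) preincubated with compound 15 min at room temperature, then Ub-Rho substrate (150nM final) added. Fluorescence read kinetically at 480/540 nm, 6 reads every 60 seconds. Buffer: 50mM HEPES pH 7.8, 0.5mM EDTA, 0.1 mg/ml BSA, 1mM TCEP, 0.01% Tween-20.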

Assay [8] has as its target Luciferin 4-monooxygenase (Photinus pyralis) (UniProt P08659). Briefly: Biochemical firefly luciferase enzyme assay for NPC (AID 624030; active means well fitted inhibition curve with a large enough effect;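 further: purified P. pyralis luciferase at 10 nM with luciferin and ATP substrate; 0% = DMSO and -100% = full luciferase inhibition by PTC124 control; nearly all actives have a fitted effect of over 70% in size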). A digest of the protocol:
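Counter-screen for direct inhibition of the luciferase enzyme by approved-drug library compounds, run at 10 nM enzyme in 50 mM Tris acetate (final). Luminescence was read within 5 min of enzyme-buffer addition and normalized to PTC124 versus DMSO (0%).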

The nature of assay [9]: qHTS profiling for inhibitors of Plasmodium falciparum proliferation (AID 504749; active means well fitted inhibition curve with a large enough effect;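 further: 0% = DMSO vehicle and full inhibition = artemisinin control; nearly all actives have a fitted effect of over 60% in size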). To be noted: P. falciparum in erythrocytes, SYBR Green DNA, 72 h, at 28.7 µM (top of the series). In outline: (§1)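 Fluorescence of SYBR Green-bound parasite DNA, read at 485/535 nm, served as the growth measure. Infected erythrocytes were cultured with compound 72 h; artemisinin (0.29 uM) and DMSO wells defined the normalization range.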

Another assay relates to 3D7. Described as above. To be noted: P. falciparum in erythrocytes, SYBR Green DNA, 72 h; series mostly up to 28.7 µM. A digest of the protocol:
as §1

The next assay relates to C2A. The description is as above. To be noted: P. falciparum in erythrocytes, SYBR Green DNA, 72 h; series mostly up to 28.7 µM. In outline:
as §1

In another assay the test system is CP211. The description is as above. To be noted: P. falciparum in erythrocytes, SYBR Green DNA, 72 h; series mostly up to 28.7 µM. A digest of the protocol: as §1
The test system of another assay is CP217. Described as above. To be noted: P. falciparum in erythrocytes, SYBR Green DNA, 72 h; series mostly up to 28.7 µM. A digest of the protocol:
as §1

In another assay the test system is CP252. The assay is described as above. To be noted: P. falciparum in erythrocytes, SYBR Green DNA, 72 h; series mostly up to 12.8 µM. In outline:
as §1

The next assay concerns CP262. The assay is described as above. To be noted: P. falciparum in erythrocytes, SYBR Green DNA, 72 h; series mostly up to 28.7 µM. In outline: as §1
For another assay, the system named is CP286. The assay is described as above. To be noted: P. falciparum in erythrocytes, SYBR Green DNA, 72 h; series mostly up to 28.7 µM. In outline: as §1
In another assay the test system is ECU. The assay is described as above. To be noted: P. falciparum in erythrocytes, SYBR Green DNA, 72 h; series mostly up to 28.7 µM. A digest of the protocol: as §1
Assay [10] deals with Glucocorticoid receptor (Homo sapiens) (UniProt P04150). Put plainly: GR-GFP Redistribution (AID 450;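 active means compounds whose dose series gives a full or clear partial fitted curve of increased nuclear translocation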; further: potency means the concentration at half of the fitted maximal effect). To be noted: U2OS GR-GFP nuclear translocation, laser cytometry, 2 h.
The target is the same in assay [11]. Put plainly: GR-EFC Redistribution (AID 451; calls by dose curve; further: potency means the concentration at half of the fitted maximal effect). To be noted: CHO-K1 GR-EFC translocation, beta-gal luminescence, 2 h. In outline:
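CHO-K1 cells stably expressing nuclear-localized β-gal enzyme acceptor and GR fused C-terminally to the enzyme donor fragment; ligand-driven nuclear translocation restores β-gal by complementation. Compounds titrated up to 46 uM final, 2 h at 37 °C; luminescence read.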

The nature of assay [12]: NFAT Signaling Pathway (AID 444).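 Further: carbachol stimulus at about its EC50 of 1 µM final; on the % scale 0 is the no-effect control and ±100 the full control effect.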 To be noted: Jurkat NFAT-bla M1, carbachol, beta-lactamase ratio, 5 h; at 17.2 µM (top of the series). In outline:
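Jurkat cells carrying an NFAT-driven β-lactamase reporter and co-transfected muscarinic M1 receptor were treated with compound plus carbachol (1 uM final, an EC50 level) for 5 h at 37 °C. CCF4 loading followed for 1 h at RT; 460/530 nm ratio gave %activity.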

[13] abbreviates: measured here: cell count channel max response.
Setting [14] is: measured here: lipid channel max response.

Ubiquitin carboxyl-terminal hydrolase 1 (Homo sapiens), sequence (O94782 whole entry, looked up): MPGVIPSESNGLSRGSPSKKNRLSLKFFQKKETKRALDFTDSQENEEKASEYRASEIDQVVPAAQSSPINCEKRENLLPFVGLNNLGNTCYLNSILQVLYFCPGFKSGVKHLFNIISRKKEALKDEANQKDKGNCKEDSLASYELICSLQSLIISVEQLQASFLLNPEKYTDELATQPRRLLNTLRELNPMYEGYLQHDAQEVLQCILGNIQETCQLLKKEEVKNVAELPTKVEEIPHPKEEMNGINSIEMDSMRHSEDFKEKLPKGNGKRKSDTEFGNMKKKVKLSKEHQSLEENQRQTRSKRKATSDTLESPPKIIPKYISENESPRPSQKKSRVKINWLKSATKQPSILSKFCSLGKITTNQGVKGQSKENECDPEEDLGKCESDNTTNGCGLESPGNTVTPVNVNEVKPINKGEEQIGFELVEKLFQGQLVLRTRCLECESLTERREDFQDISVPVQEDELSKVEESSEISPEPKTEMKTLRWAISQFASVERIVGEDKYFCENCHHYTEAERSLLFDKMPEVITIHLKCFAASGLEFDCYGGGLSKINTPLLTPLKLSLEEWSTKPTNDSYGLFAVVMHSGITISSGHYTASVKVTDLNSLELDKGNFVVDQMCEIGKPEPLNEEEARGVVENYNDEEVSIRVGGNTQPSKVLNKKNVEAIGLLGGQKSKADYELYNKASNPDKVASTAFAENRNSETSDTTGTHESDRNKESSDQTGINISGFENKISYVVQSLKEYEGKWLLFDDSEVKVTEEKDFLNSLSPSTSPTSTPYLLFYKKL
Cytochrome P450 1A2 (Homo sapiens), sequence (P05177 whole entry, looked up): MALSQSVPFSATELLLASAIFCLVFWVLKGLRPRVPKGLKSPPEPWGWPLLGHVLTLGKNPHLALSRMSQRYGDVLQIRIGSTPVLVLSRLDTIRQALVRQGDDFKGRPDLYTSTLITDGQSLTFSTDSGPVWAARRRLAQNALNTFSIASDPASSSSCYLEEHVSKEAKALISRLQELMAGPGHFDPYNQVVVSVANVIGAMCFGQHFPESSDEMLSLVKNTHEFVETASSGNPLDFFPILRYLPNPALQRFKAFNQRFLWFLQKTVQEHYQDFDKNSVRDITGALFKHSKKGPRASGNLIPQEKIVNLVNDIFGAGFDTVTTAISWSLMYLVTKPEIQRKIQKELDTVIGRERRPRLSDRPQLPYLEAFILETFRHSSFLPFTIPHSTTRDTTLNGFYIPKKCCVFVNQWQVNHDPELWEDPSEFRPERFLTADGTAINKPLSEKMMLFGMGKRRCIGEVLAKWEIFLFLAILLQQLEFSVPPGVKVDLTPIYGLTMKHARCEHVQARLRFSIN
3',5'-cyclic-AMP phosphodiesterase 4B (Homo sapiens), sequence (Q07343 whole entry, looked up): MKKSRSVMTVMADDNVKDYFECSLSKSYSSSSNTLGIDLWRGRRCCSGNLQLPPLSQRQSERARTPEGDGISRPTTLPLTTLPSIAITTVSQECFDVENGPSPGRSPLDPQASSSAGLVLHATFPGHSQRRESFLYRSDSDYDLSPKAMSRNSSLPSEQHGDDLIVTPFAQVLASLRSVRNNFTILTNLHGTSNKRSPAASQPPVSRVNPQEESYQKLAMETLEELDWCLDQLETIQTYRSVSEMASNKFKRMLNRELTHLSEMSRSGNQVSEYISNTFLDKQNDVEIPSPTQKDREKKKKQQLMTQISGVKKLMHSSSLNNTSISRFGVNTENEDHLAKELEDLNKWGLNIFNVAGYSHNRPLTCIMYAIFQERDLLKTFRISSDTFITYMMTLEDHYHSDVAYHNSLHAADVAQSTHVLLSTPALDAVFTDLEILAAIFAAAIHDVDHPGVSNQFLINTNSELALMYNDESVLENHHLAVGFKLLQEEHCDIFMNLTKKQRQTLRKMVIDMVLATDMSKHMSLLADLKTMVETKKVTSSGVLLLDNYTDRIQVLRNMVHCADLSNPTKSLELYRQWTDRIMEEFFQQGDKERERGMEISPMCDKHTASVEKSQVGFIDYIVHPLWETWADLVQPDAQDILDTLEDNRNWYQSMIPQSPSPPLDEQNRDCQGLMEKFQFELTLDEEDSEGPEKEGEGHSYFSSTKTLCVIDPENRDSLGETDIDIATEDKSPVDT
Glucocorticoid receptor (Homo sapiens), sequence (P04150 whole entry, looked up): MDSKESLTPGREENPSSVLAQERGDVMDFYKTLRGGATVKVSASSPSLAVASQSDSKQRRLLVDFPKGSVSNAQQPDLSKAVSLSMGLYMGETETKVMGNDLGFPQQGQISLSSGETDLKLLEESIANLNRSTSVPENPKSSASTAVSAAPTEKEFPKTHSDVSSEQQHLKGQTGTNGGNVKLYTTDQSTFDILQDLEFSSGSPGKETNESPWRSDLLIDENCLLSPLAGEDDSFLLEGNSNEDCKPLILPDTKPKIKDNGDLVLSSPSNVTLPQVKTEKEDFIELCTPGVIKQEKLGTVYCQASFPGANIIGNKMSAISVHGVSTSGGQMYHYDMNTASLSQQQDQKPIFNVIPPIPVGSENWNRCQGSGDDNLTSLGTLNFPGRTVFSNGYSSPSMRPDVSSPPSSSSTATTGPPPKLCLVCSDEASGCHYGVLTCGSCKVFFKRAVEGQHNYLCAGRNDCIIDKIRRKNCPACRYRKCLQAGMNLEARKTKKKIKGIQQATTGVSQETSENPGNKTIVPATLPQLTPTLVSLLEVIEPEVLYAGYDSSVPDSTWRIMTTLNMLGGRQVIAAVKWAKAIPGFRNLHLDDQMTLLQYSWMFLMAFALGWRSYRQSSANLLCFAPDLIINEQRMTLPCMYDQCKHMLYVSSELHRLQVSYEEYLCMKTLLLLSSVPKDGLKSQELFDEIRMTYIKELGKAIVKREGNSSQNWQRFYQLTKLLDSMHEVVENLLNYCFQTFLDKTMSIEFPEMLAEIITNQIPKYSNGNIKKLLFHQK
Luciferin 4-monooxygenase (Photinus pyralis), sequence (P08659 whole entry, looked up): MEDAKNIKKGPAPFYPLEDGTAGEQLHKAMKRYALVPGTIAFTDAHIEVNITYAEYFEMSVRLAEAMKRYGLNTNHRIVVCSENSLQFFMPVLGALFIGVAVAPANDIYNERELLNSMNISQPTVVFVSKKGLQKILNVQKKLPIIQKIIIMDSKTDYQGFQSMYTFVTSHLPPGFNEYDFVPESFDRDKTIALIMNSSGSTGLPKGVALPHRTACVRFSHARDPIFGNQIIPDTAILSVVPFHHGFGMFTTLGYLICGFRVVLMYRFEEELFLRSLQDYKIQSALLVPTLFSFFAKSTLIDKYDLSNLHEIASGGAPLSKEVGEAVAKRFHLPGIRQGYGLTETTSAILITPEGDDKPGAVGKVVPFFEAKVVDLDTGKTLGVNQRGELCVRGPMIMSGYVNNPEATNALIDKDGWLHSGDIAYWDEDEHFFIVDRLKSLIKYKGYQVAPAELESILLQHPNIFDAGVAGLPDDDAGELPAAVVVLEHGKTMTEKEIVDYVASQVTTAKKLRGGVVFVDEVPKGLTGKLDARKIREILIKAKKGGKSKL

Take `N[C@H]1C[C@H]1c1ccccc1`: the compound was classed as inactive in [1], in [3] and in assay [4]. In addition, the Potency in assay [2] was 5.01 µM (active). The Potency entry (in assay [5]; in assay [7]; in [8]; in the assay with 3D7; in the assay with C2A; with CP211) was “inactive” throughout. In addition, the Potency entry in the assay on CP217, in the assay on CP252, with CP262, with CP286 and in the assay with ECU was “inactive” throughout. Besides, the activity change, negative = inhibition in assay [6] (at 25.7 µM (top of the series)) was -0.294% (inactive). For the same compound, the max response in assay [6] (setting [13]) was 5.35%; in assay [6] (setting [14]), 3.84%. The activity, negative = inhibition in assay [9] (parasite line A) was 10.1% (inactive); in assay [9] (parasite line B), 3.27% (inactive).
As to `CC[N@+]1(C)CCC[C@@H](OC(=O)C(O)(c2ccccc2)c2ccccc2)C1`, the result in assay [1], in assay [3] and in assay [4] was inactive. Moreover, the Potency result in [2], in assay [5] and in assay [7] was “inactive” in each case. Also, the Potency in [10] and in assay [11] was > 20.6 µM (inactive) throughout. Besides, the activity change, negative = inhibition in assay [6] (at 25.7 µM (top of the series)) is -4.06% (inactive). Moreover, the results for the max response in assay [6] (setting [13]) and in assay [6] (setting [14]) were -4.84% and -5.77%, respectively.
With `COc1cc2c(cc1O)[C@H]1Cc3ccc(OC)c(O)c3CN1CC2`, the outcome in assay [1], in assay [3] and in assay [4] was inactive. The Potency is 15.8 µM (active) in assay [2], > 20.6 µM (inactive) in assay [11] and 10 µM (active) in assay [7]. In addition, the Potency result in [5] was “inactive”. For the same compound, in assay [6] (at 25.7 µM (top of the series)), the activity change, negative = inhibition was -1.48% (inactive). Also, the max response in assay [6] (setting [13]) is -2.59%; in assay [6] (setting [14]), -3.7%.
For the compound `CC(C)[C@@]1(NC(=O)[C@@H]2C[C@H]3c4cccc5[nH]cc(c45)C[C@@H]3N(C)C2)O[C@]2(O)[C@H]3CCCN3C(=O)[C@H](Cc3ccccc3)N2C1=O`, the outcome in [1] and in assay [4] was inactive. The Potency entry in assay [2] and in [5] was “inactive” in each case. Besides, the activity change, negative = inhibition is 1.85% (inactive) in [12] and -1.27% (inactive) in assay [6] (at 25.7 µM (top of the series)). Further, the Potency in [11] is > 20.6 µM (inactive). Besides, the values for the max response in assay [6] (setting [13]) and in assay [6] (setting [14]) were 6.35% and 5.89%, respectively.
As for `CC(C)C[C@H]1C(=O)N2CCC[C@@H]2[C@@]2(O)O[C@](NC(=O)[C@@H]3C=C4c5cccc6[nH]cc(c56)C[C@@H]4N(C)C3)(C(C)C)C(=O)N12`, the compound was called inactive in assay [1], in assay [3] and in [4]. The Potency in assay [2] was 12.6 µM (active); in [10] it was > 20.6 µM (inactive); in assay [11], > 20.6 µM (inactive); in assay [7], 14.1 µM (active). The Potency entry in assay [5] is “inactive”. Further, the activity change, negative = inhibition in assay [6] (at 25.7 µM (top of the series)) is 1.16% (inactive). In addition, the max response in assay [6] (setting [13]) is -5.41%; in [6] (setting [14]), -4.79%.
As for `CC[C@H]1CN2CC[C@@H]1C[C@H]2[C@@H](O)c1ccnc2ccc(OC)cc12`, the outcome in assay [1], in assay [3] and in [4] was inactive. The Potency in [10] and in assay [11] was > 20.6 µM (inactive) in each case. In assay [6] (at 25.7 µM (top of the series)), the activity change, negative = inhibition was -3.88% (inactive). Besides, the max response in assay [6] (setting [13]) is -1.96%; in [6] (setting [14]) it was -5.46%.
Regarding `CNC(=O)N(C)c1nnc(C(C)(C)C)s1`, the call in assay [1] and in [3] was inactive. Besides, the figures for the activity change, negative = inhibition in [12] and in assay [6] (at 57.5 µM (top of the series)) were -5.4% (inactive) and 6.39% (inactive), respectively. For the same compound, the values for the max response in assay [6] (setting [13]) and in assay [6] (setting [14]) were 16.4% and 25.2%, respectively.
